PubChem BioAssay (NCI)
About 83,000 compounds went through this panel and 20% of them were active in at least one assay; those are over-represented in the sample as a whole.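 Single-dose data. Exposure time 48 hours. Values below 10 considered active.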 Unmarked numbers belong to inactive results. Activity calls are given as the source filed them.

Experiments:
Assay in all cases: NCI-60 one-dose screen, 48 h (100 = growth as untreated, 0 = no growth, -100 = all killed)
Conditions in all cases: 10 µM unless noted
[1] = test system: HCT-15 colon
[2] = test system: HT29 colon
[3] = test system: SNB-75 CNS
[4] = test system: SNB-19 CNS
[5] = test system: U251 CNS
[6] = test system: PC-3 prostate
[7] = test system: SK-MEL-5 melanoma
[8] = test system: UACC-62 melanoma
[9] = test system: LOX IMVI melanoma
[10] = test system: SK-MEL-28 melanoma

Row | SMILES | growth [1] | growth [2] | growth [3] | growth [4] | growth [5] | growth [6] | growth [7] | growth [8] | growth [9] | growth [10]
1 | CC/C(=C(/c1ccc(Cl)cc1)c1ccc(OCCN(C)C)cc1)c1ccc(Cl)cc1 | 32.2% | 22.4% | 61.9% | 78.4% | 37.8% | 71.4% | 86.4% | 96.3% | 65.3% | 90.3%
2 | CCOc1ccccc1Cn1ccnc1CCc1c(Cl)c(O)cc(O)c1C(=O)OC | 104% | 94.8% | 88.2% | 92.4% | 97.5% | 86.9% | 94.6% | 92.1% | 89.2% | 96.6%
3 | CCOC(=O)c1c(NC(=O)c2ccc(Cl)cc2)sc2c(CN(C)C)c(O)ccc12 | -1.49% (active) | 23% | 79.2% | 79.5% | 54.4% | 72.9% | 87.4% | 103% | 60.6% | 73.8%
4 | Cc1cc(N2CCN(CC(=O)Nc3ccc4c(ccn4C)c3)CC2)nc(N2CCCCCC2)n1 | 79% | 56.9% | 90.1% | 89.1% | 85.9% | 82.8% | 92.1% | 84.3% | 92.8% | 96.9%
5 | CSc1nc2ccccc2cc1/C=[N+](\[O-])c1ccccc1 | 18.7% | 80.2% | 67.3% | 72.9% | 46.2% | 40.9% | 52.5% | 51.5% | 38.1% | 93.8%
6 | O=c1[nH]c(Cc2nc3ccccc3s2)nc2cc(Br)ccc12 | 61.7% | 43.7% | 82.1% | 82.2% | 81.9% | 60.9% | 80.6% | 2.81% (active) | 27.8% | 55.1%
7 | Oc1c(I)cc(I)cc1CNCCN(Cc1ccccn1)Cc1ccccn1 | -30.4% (active) | -37% (active) | -57.2% (active) | 16.7% | -29.1% (active) | -41% (active) | -97% (active) | -14.3% (active) | -64.2% (active) | -14% (active)
8 | COC1=CC(c2ccc[nH]2)=N/C1=C\c1[nH]c(C)c(C)c1CCC(=O)OCc1ccccc1 | -32.2% (active) | 5.68% (active) | -2.99% (active) | 21% | -40.4% (active) | -27.2% (active) | -89.2% (active) | -54.7% (active) | -62.9% (active) | -32.6% (active)
9 | N#CSCC1CC(O)(c2ccccc2)CC(c2ccc(F)cc2)O1 (stereo not given) | 16.5% | -0.0912% (active) | -25.8% (active) | 31.9% | -51.2% (active) | 25.8% | 22.1% | 11.4% | -46.8% (active) | 43.9%
10 | CCC1=C[C@@H]2C[C@]3(C(=O)OC)c4[nH]c5ccccc5c4CC[N@+](CC(=O)Nc4cc5c(cc4OC)N(C)[C@H]4[C@@](O)(C(=O)OC)[C@H](OC(C)=O)[C@]6(CC)C=CCN7CC[C@]54[C@@H]76)(C2)[C@H]13 | 108% | 109% | 98.8% | 110% | 97.3% | 93.2% | 101% | 97.7% | 99.1% | 109%
11 | O=C1c2ccccc2-c2c1c1c(=O)[nH]c3ccccc3c1n2Cc1ccccc1 | 84.5% | 75.6% | 70.8% | 68.7% | 68.6% | 74% | 60.6% | 53.8% | 82.7% | 85.7%
12 | C=C(CBr)[C@@H]1CC[C@]2(C(=O)O)CC[C@]3(C)[C@H](CC[C@@H]4[C@@]5(C)CCC(=O)C(C)(C)[C@@H]5CC[C@]43C)[C@@H]12 | 73.2% | 97.5% | 98.7% | 78.7% | 70.9% | 57.4% | 50.5% | 69% | 75.4% | 88.7%
13 | CCSc1oc(-c2ccccc2)nc1[P+](c1ccccc1)(c1ccccc1)c1ccccc1 | 6.09% (active) | 1.21% (active) | 2.74% (active) | 12.4% | 15.2% | -1.59% (active) | -91.8% (active) | -0.29% (active) | -84.9% (active) | 29.8%
14 | N#CSc1c[nH]c2cccc(/C=C/C(=O)/C=C(/C=C/c3cccc4[nH]cc(SC#N)c34)OB(F)F)c12 | -73.6% (active) | -74.5% (active) | -31.5% (active) | 19.1% | -83.3% (active) | -19.6% (active) | -74.1% (active) | -50.5% (active) | -85.4% (active) | -47.9% (active)
15 | CC(C)c1ccc(Cc2cnc(NC(=O)c3cc(Br)cs3)s2)cc1 | 21.6% | 7.43% (active) | -3.65% (active) | 42.9% | 18.6% | 26.7% | 10.1% | 42.5% | 41.3% | 53.5%
16 | COc1ccc(Nc2nnc(-c3ccc(OC)c(OC)c3)o2)cc1 | 80.3% | 90.9% | 97.5% | 97.5% | 93% | 70.7% | 89% | 90.2% | 59.2% | 106%
17 | C1CN(SSN2CCOCC2)CCO1 | 19.2% [100 µM] | -50.6% [100 µM] (active) | 48.3% [100 µM] | 67% [100 µM] | -28% [100 µM] (active) | 31.2% [100 µM] | 25.7% [100 µM] | 19.8% [100 µM] | -41% [100 µM] (active) | -43.3% [100 µM] (active)
18 | C#CCOc1cccc(Nc2ncnc3cc(NC(=O)C=C)ccc23)c1 | 7.73% (active) | 1.75% (active) | 24.7% | 33.8% | 33.1% | 24.2% | 8.74% (active) | 9.66% (active) | 3.54% (active) | 49%
19 | CCCn1cc2c(=O)nc3sc(Cc4ccccc4)c(C)n3c2n1 | 106% | 98% | 97.6% | 98% | 93.2% | 98.5% | 107% | 95% | 94% | 123%
